Records with an inconclusive call do not appear. Active and inactive are the calls of the source. Unless noted, calls come from the whole dose curve; as a rule, active = well fitted curve in the direction sought with a large enough effect; inconclusive = small, poorly fitted or top-dose-only effect, or another doubt; inactive = no such curve, though single readings can be large; an effect the other way counts as inactive or inconclusive.

Experiment [1] is described as follows: Validation screen for small molecules that induce genotoxicity in human embryonic kidney (HEK293T) cells expressing luciferase-tagged ELG1 (AID 493106). Note: 0% is about no effect. A digest of the protocol:
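qHTS format; 2,000 HEK293T ELG1-luc cells/well; 23 nL compound via pin tool; 16 hr, 37 °C/5% CO2; ONE-Glo, 30 min RT; luminescence read.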

The target of experiment [2] is ATPase family AAA domain-containing protein 5 (Homo sapiens) (UniProt Q96QE3). Put plainly: Validation screen for small molecules that inhibit ELG1-dependent DNA repair in human embryonic kidney (HEK293T) cells expressing luciferase-tagged ELG1 (AID 493107).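 Note: cells co-treated with the DNA-damaging agent 5-fluorouridine alongside compound; series mostly up to about 46 µM; % is set by controls: 0 for no effect and ±100 for the full control effect; inhibitors lower the ELG1-luciferase luminescence signal; nearly all actives have a fitted effect of over 70% in size.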 The procedure, abridged: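 ELG1-luciferase HEK293T reporter; 5-fluorouridine + compound/DMSO, 16 hr, 37 °C, 5% CO2; ONE-Glo 30 min RT; luminescence read, qHTS format.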

Experiment [3] is described as follows: Nrf2 qHTS screen for inhibitors: Validation (AID 493153; active = well fitted inhibition curve with a large enough effect in the main read-out, with a control signal flat, not every such curve was filed as active). Particulars: Potency: luciferase luminescence; viability change: measured here: cytotoxicity max response. A digest of the protocol: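 Concentration-response test in A549 ARE_Fluc reporter cells (5% FBS OPTI-MEM), compound exposure 18-24 h at 37°C, 5% CO2. Cell viability measured first by CellTiter-Fluor fluorescence; ARE-driven luciferase luminescence then measured as Nrf2 activity.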
(In general: Quantitative high-throughput screening tests each substance at several concentrations.)

Experiment [4] is described as follows: qHTS for Inhibitors of Cell Surface uPA Generation: Validation Assay (AID 493164).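 Note: RAW 264.7 macrophage cells exposed to compound for 18 h; 0% is about no effect.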 The procedure, abridged:
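Compounds are titrated over seven points (2.45 nM–38.3 uM final) onto pre-plated RAW 264.7 cells and incubated for 18 h. Retained intracellular ATP, measured with ATP-Lite, indicates blocked lethal factor entry.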

The target of experiment [5] is Galactokinase (Homo sapiens) (UniProt P51570). Put plainly: qHTS Validation Assay for Inhibitors of Human Galactokinase (GALK) (AID 493189). Note: 0% is about no effect. The procedure, abridged:
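Luminescence from leftover ATP (Kinase-Glo Plus, 10 min) served as read-out after a 1 h room-temperature reaction of 5 nM GALK, 100 uM galactose and 35 uM ATP at pH8.0.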

The nature of experiment [6]: Validation screen for small molecules that induce DNA re-replication in SW480 colon adenocarcinoma cells (AID 504364). Note: 0% is about no effect. A digest of the protocol:
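Read-out: total Hoechst intensity of nuclei by fluorescence scanning imager; hits raise the fraction of nuclei with elevated DNA content. Cells received compound for 48 hr at 37 C before a 40 min stain.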

In experiment [7] the target is Phosphoglycerate kinase, glycosomal (Trypanosoma brucei brucei) (UniProt P07378). Put plainly: qHTS Validation Assay to Find Inhibitors of Phosphoglycerate Kinase (AID 504547).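 Note: control wells lack PGK and mark full inhibition.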 A digest of the protocol:
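Luminescence end-point (Kinase-Glo Plus, 10 min) after a 60 min room-temperature coupled reaction. GAPDH at 100nM final supplies 1,3-BPG to PGK. Buffer: 100mM TEA pH 7.6, 5mM MgCl2, 0.01% Tween-20. Wells lacking PGK served as controls.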

Experiment [8] deals with Thyrotropin-releasing hormone receptor (Homo sapiens) (UniProt P34981). Put plainly: qHTS for Small Molecule Agonists and Allosteric Enhancers of Human TRH Receptor: Validation Screen for Agonists (AID 493127;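 active = calcium activation more than 3 SD above the typical response in the agonist read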;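 note: intracellular calcium rise by fluo-8 fluorescence before TRH EC20 addition; 0% is about no effect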). The settings on record: TRH receptor agonist cell assay; at 2 µM; stronger effect = higher value. The procedure, abridged:
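Read-out: intracellular calcium release measured kinetically by FDSS (fluo-8, ex 480/em 530 nm), 1 reading/s after a 10-cycle baseline. TRHR cells, 2000/well, cultured 18 h at 33.5C, dye-loaded at room temp. Compound-evoked positive calcium signal flags agonists.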

Experiment [9] concerns the target Peptidyl-prolyl cis-trans isomerase NIMA-interacting 1 (Homo sapiens) (UniProt Q13526). Put plainly: qHTS Validation Assay to Find Inhibitors of Pin1 (AID 504536; active = well fitted inhibition curve with a large enough effect in the polarisation, with a control signal flat, not every such curve was filed as active; the % refers to the polarisation;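 note: 0% = full Pin1 enzyme wells and -100% = no-enzyme wells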). A digest of the protocol: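 Fluorescence polarization competition: compounds (titration) displace HiFluor-488-labeled Pin1-1b peptide from Pin1 (0.3 uM final) in pH 7.5 HEPES buffer with DTT, 10 min at room temperature; %Activity normalized to no-enzyme wells, curves fitted.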

Chain of Peptidyl-prolyl cis-trans isomerase NIMA-interacting 1 (Homo sapiens) (Q13526 whole entry, looked up): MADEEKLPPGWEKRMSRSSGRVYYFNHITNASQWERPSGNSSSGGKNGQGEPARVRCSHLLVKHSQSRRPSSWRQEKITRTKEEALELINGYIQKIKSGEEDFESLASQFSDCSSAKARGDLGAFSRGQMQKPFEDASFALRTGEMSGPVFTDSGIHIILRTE
Chain of Thyrotropin-releasing hormone receptor (Homo sapiens) (P34981 whole entry, looked up): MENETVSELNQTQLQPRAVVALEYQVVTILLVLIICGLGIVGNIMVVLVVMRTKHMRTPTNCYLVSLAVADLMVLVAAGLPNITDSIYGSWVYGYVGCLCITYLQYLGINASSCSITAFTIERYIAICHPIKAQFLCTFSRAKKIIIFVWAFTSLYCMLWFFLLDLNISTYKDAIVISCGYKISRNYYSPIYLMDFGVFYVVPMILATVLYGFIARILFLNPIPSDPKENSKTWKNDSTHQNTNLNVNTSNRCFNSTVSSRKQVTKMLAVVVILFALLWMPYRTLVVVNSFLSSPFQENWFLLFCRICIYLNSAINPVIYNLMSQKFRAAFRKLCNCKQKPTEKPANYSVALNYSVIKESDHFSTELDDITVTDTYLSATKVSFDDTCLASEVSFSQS
Chain of ATPase family AAA domain-containing protein 5 (Homo sapiens) (Q96QE3 whole entry, looked up, the tested form may be a part): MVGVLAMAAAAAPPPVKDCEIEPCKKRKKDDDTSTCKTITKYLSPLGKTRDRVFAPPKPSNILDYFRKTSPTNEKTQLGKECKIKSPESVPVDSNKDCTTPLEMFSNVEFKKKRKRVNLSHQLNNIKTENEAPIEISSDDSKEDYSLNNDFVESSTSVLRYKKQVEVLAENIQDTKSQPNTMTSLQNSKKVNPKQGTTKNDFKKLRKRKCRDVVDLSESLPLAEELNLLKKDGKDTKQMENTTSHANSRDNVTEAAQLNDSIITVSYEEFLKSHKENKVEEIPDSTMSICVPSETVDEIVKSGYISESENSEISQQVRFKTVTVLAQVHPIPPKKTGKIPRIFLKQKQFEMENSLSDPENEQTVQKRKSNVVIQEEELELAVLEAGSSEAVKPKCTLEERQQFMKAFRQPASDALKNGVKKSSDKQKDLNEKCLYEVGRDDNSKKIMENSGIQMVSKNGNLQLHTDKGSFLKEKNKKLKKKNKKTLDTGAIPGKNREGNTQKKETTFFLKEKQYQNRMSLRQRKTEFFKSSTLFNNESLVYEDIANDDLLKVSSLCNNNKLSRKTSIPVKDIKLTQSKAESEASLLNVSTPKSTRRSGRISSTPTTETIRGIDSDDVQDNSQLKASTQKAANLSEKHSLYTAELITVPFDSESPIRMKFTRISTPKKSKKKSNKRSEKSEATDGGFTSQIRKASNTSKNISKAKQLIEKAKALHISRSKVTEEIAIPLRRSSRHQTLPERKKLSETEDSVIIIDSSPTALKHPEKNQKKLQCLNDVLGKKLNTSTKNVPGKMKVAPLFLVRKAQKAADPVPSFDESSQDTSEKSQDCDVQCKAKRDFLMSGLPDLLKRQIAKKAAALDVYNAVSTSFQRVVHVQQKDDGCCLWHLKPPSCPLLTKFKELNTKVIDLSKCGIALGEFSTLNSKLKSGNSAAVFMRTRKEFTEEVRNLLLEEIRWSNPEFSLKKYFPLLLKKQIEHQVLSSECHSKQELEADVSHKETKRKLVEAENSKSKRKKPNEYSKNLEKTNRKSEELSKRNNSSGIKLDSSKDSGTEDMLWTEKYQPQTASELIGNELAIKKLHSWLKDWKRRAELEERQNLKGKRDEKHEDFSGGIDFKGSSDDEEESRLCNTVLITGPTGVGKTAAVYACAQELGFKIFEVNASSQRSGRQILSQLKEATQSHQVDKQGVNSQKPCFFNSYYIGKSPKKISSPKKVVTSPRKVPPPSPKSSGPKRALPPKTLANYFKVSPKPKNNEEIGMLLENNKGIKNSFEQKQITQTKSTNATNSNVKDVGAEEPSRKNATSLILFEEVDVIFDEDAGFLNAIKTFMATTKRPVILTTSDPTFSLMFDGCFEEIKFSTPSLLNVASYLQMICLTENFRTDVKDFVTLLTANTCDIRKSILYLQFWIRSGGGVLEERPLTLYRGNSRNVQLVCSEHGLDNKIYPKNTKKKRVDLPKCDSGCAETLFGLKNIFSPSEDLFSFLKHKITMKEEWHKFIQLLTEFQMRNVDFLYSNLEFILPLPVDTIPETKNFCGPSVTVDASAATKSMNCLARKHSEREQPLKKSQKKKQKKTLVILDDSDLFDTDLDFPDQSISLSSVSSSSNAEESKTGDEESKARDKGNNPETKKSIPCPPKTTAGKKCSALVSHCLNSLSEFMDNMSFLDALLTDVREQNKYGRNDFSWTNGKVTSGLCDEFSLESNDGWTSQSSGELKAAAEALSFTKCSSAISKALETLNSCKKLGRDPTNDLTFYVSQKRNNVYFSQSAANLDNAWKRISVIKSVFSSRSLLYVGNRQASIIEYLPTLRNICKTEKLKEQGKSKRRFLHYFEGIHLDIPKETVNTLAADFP
Chain of Galactokinase (Homo sapiens) (P51570 whole entry, looked up): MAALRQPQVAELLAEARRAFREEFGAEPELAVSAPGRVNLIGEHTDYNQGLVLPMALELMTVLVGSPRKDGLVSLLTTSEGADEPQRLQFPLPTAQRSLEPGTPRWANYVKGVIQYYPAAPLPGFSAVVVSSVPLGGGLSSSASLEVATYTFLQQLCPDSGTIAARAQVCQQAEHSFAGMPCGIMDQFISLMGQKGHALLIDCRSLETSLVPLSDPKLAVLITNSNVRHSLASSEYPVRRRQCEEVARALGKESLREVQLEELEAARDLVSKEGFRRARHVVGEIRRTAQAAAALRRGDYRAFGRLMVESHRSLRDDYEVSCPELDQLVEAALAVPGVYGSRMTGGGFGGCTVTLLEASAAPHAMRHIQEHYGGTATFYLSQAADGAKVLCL
Chain of Phosphoglycerate kinase, glycosomal (Trypanosoma brucei brucei) (P07378 whole entry, looked up): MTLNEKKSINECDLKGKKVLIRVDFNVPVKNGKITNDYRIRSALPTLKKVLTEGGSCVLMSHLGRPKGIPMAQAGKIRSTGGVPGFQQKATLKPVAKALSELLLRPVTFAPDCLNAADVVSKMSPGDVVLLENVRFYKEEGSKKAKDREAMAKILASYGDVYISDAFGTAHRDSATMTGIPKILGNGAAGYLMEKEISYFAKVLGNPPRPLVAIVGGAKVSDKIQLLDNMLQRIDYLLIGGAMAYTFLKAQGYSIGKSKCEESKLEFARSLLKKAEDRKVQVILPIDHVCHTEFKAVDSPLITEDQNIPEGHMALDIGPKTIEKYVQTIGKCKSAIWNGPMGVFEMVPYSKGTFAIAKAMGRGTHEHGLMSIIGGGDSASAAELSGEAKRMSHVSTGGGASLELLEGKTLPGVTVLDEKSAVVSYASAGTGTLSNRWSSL

`CCn1cc(C(=O)O)c(=O)c2cc(F)c(N3CCNC(C)C3)c(F)c21` (stereo not drawn): the Potency entry in experiment [1], in experiment [2] and in [3] was “inactive” in each case. Also, the viability change in experiment [3] was -3.76%. Moreover, the result in experiment [4], in [5], in experiment [6] and in experiment [7] was inactive.
With `CCN(CC)CCCC(C)Nc1ccnc2cc(Cl)ccc12` (stereo not drawn), the Potency result in [1], in [2] and in [3] was “inactive” throughout. The activation in [8] is 0.875% (inactive). Moreover, in [3], the viability change is -17.9%. Moreover, the call in [4], in [6], in [9] and in experiment [7] was inactive.
Regarding `O=C1CCc2cc(OCCCCc3nnnn3C3CCCCC3)ccc2N1`, the Potency entry in experiment [1] and in experiment [2] was “inactive” each time. For the same compound, in experiment [8], the activation was 3.38% (inactive). For the same compound, the compound was called inactive in experiment [4], in experiment [5], in experiment [6], in [9] and in experiment [7].
Consider `Cc1cc2c(C(C)C)c(O)c(O)c(C=O)c2c(O)c1-c1c(C)cc2c(C(C)C)c(O)c(O)c(C=O)c2c1O`, for which the Potency result in experiment [1] is “inactive”. For the same compound, in experiment [4], the compound was called inactive.
With `Cc1cccc(-c2[nH]c(C(C)(C)C)nc2-c2ccc3nccnc3c2)n1`, the Potency result in experiment [1] was “inactive”. Further, the compound was classed as inactive in experiment [4], in [9] and in [7].
Consider `CCOC(=O)C1=C[C@]2(CC)CCCN3CCc4c(n1c1ccccc41)[C@@H]32`, for which the Potency entry in experiment [1] and in experiment [3] was “inactive” in each case. For the same compound, the activation in [8] is 0.0625% (inactive). In addition, the viability change in experiment [3] was -5.34%. The result in experiment [4], in experiment [5], in experiment [6], in experiment [9] and in [7] was inactive.
Regarding `Cn1cnc([N+](=O)[O-])c1Sc1ncnc2nc[nH]c12`, the Potency result in [1], in [2] and in experiment [3] was “inactive” each time. Besides, the activation in experiment [8] was 0.875% (inactive). Also, the viability change in [3] is -10.4%. Moreover, the call in experiment [4], in experiment [5], in experiment [6], in experiment [9] and in experiment [7] was inactive.
`Clc1cccc(Cl)c1NC1=NCCN1`: the Potency result in experiment [1], in [2] and in [3] was “inactive” in each case. In addition, in [3], the viability change is 0.846%. Also, the call in [4], in experiment [5], in experiment [6], in [9] and in [7] was inactive.
On to `OC(CCN1CCCCC1)(c1ccccc1)C1CC2C=CC1C2` (stereo not drawn), for which the Potency entry in experiment [1], in experiment [2] and in experiment [3] was “inactive” each time. Also, the viability change in [3] is -8.46%. Moreover, the compound was classed as inactive in experiment [4], in experiment [9] and in [7].
Take `O=C(O)COCCN1CCN(C(c2ccccc2)c2ccc(Cl)cc2)CC1` (stereo not drawn): the Potency entry in experiment [1], in experiment [2] and in experiment [3] was “inactive” each time. Also, the viability change in experiment [3] was 1.19%. Moreover, the call in [4], in experiment [9] and in [7] was inactive.

For the origin of these results see PubChem BioAssay (NCATS).
